Test results published in PubChem BioAssay AID1159580 (chemical genetic matrix, 2015).
“And” between values parts separate entries of the source, which are not always exact repeats. Equal values may be shown once. The whole screen tested about 5,500 compounds, of which about 2,000 (36%) were called active. Roughly 18% stayed inconclusive and do not appear here. Rule as the data show it: active = normalized growth mostly below about 0.91 (no sharp cut-off); inconclusive = no clear call, values can overlap the other calls; inactive = mostly above about 0.92. The list shows a part of the results.

Experiment: chemical genetic growth profiling, strain panel (AID 1159580);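 also: tested at 20 µM; growth read once vehicle control cultures reached saturation at 30 °C; 1 = growth at the plate median or of vehicle wells; lower values mean less growth of the strain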
Details: S. cerevisiae deletion strains, growth OD

Measured: normalized growth

O=C(O)P(=O)(O)O
0.898 (active) and 1.05 (inactive): locus YHR030C, strain SLT2, stronger effect = lower value
0.738 (active) and 1.03 (inactive): locus YJL095W, strain BCK1, stronger effect = lower value
inactive: locus YAL013W, strain DEP1, stronger effect = lower value 0.961 | locus YAL021C, strain ccr4, stronger effect = lower value 1.01 | locus YAL026C, strain drs2, stronger effect = lower value 0.979 | locus YAL030W, strain snc1, stronger effect = lower value 0.985 | locus YBL061C, strain skt5, stronger effect = lower value 0.984 | locus YBR009C, strain hhf1, stronger effect = lower value 1.01 | locus YBR021W, strain FUR4, stronger effect = lower value 0.994 | locus YBR023C, strain chs3, stronger effect = lower value 0.969 | locus YBR171W, strain sec66, stronger effect = lower value 0.994 | locus YBR229C, strain ROT2, stronger effect = lower value 0.996 | locus YBR231C, strain swc5, stronger effect = lower value 0.958 | locus YBR279W, strain paf1, stronger effect = lower value 0.981 | locus YCL011C, strain gbp2, stronger effect = lower value 0.982 | locus YCL016C, strain dcc1, stronger effect = lower value 0.998 | locus YCL029C, strain bik1, stronger effect = lower value 0.969 | locus YCL069W, strain vba3, stronger effect = lower value 1 | locus YCR088W, strain abp1, stronger effect = lower value 0.984 | locus YDL005C, strain med2, stronger effect = lower value 0.968 | locus YDL035C, strain GPR1, stronger effect = lower value 1 | locus YDL040C, strain nat1, stronger effect = lower value 0.984 | locus YDL074C, strain BRE1, stronger effect = lower value 0.892 | locus YDL101C, strain DUN1, stronger effect = lower value 0.964 | locus YDL134C, strain PPH21, stronger effect = lower value 1.01 | locus YDL185W, strain tfp1, stronger effect = lower value 0.932 | locus YDL192W, strain arf1, stronger effect = lower value 0.961 | locus YDR001C, strain nth1, stronger effect = lower value 0.976 | locus YDR069C, strain doa4, stronger effect = lower value 0.983 | locus YDR101C, strain arx1, stronger effect = lower value 0.983 | locus YDR137W, strain rgp1, stronger effect = lower value 0.984 | locus YDR150W, strain NUM1, stronger effect = lower value 0.986 | locus YDR159W, strain sac3, stronger effect = lower value 0.963 | locus YDR162C, strain NBP2, stronger effect = lower value 0.902 | locus YDR195W, strain ref2 0.955 | locus YDR297W, strain sur2, stronger effect = lower value 0.992 | locus YDR318W, strain mcm21, stronger effect = lower value 0.976 | locus YDR334W, strain swr1, stronger effect = lower value 0.988 | locus YDR335W, strain msn5, stronger effect = lower value 0.991 | locus YDR388W, stronger effect = lower value 0.967 | locus YDR392W, strain spt3, stronger effect = lower value 0.977 | locus YDR502C, strain sam2, stronger effect = lower value 0.957 | locus YEL003W, strain gim4, stronger effect = lower value 0.984 | locus YEL037C, strain rad23, stronger effect = lower value 0.99 | locus YEL061C, strain CIN8 (second series), stronger effect = lower value 0.975 | locus YEL061C, strain CIN8, stronger effect = lower value 0.984 | locus YER015W, strain faa2, stronger effect = lower value 0.984 | locus YER016W, strain bim1, stronger effect = lower value 0.983 | locus YER110C, stronger effect = lower value 0.936 | locus YER111C, strain swi4, stronger effect = lower value 0.98 | locus YER155C, strain BEM2 (second series), stronger effect = lower value 0.935 | locus YER155C, strain BEM2, stronger effect = lower value 0.983 | locus YER167W, strain BCK2, stronger effect = lower value 0.98 | locus YFR010W, strain ubp6, stronger effect = lower value 0.965 | locus YGL078C, strain dbp3, stronger effect = lower value 0.986 | locus YGL086W, strain mad1, stronger effect = lower value 0.965 | locus YGL167C, strain pmr1, stronger effect = lower value 0.984 | locus YGL173C, strain kem1, stronger effect = lower value 0.992 | locus YGL227W, strain vid30, stronger effect = lower value 0.982 | locus YGL240W, strain doc1, stronger effect = lower value 0.964 | locus YGL248W, strain PDE1, stronger effect = lower value 0.94 | locus YGL253W, strain hxk2, stronger effect = lower value 0.985 | locus YGR078C, strain PAC10, stronger effect = lower value 0.93 | locus YGR135W, strain pre9, stronger effect = lower value 0.945 | locus YGR229C, strain SMI1, stronger effect = lower value 0.886 | locus YGR252W, strain gcn5, stronger effect = lower value 0.911 | locus YHR013C, strain ard1, stronger effect = lower value 0.985 | locus YHR027C, strain rpn1, stronger effect = lower value 0.999 | locus YHR079C, strain IRE1 (second series), stronger effect = lower value 0.963 | locus YHR079C, strain IRE1, stronger effect = lower value 1.05 | locus YHR094C, strain hxt1, stronger effect = lower value 0.982 | locus YHR129C, strain ARP1, stronger effect = lower value 0.973 | locus YHR142W, strain chs7, stronger effect = lower value 0.978 | locus YHR200W, strain rpn10, stronger effect = lower value 0.96 | locus YIL066C, strain RNR3, stronger effect = lower value 0.999 | locus YIL073C, strain SPO22, stronger effect = lower value 0.868 | locus YIL125W, strain kgd1, stronger effect = lower value 0.979 | locus YIR030C, strain dcg1, stronger effect = lower value 0.959 | locus YJL092W, strain hpr5, stronger effect = lower value 0.982 | locus YJL095W, strain BCK1 (second series), stronger effect = lower value 0.993 | locus YJL115W, strain asf1, stronger effect = lower value 0.986 | locus YJL129C, strain trk1, stronger effect = lower value 0.984 | locus YJL134W, strain LCB3, stronger effect = lower value 0.985 | locus YJL154C, strain vps35, stronger effect = lower value 0.977 | locus YJL164C, strain tpk1, stronger effect = lower value 1 | locus YJL166W, strain qcr8, stronger effect = lower value 0.978 | locus YJL168C, strain set2, stronger effect = lower value 0.97 | locus YJL187C, strain SWE1 (second series), stronger effect = lower value 0.942 | locus YJL187C, strain SWE1, stronger effect = lower value 0.965 | locus YJR043C, strain POL32, stronger effect = lower value 0.972 | locus YJR066W, strain TOR1, stronger effect = lower value 0.982 | locus YJR075W, strain HOC1, stronger effect = lower value 0.926 | locus YKL009W, strain mrt4, stronger effect = lower value 0.931 | locus YKL068W, stronger effect = lower value 0.969 | locus YKL085W, strain MDH1 (second series), stronger effect = lower value 0.96 | locus YKL085W, strain MDH1, stronger effect = lower value 0.96 | locus YKL160W, strain elf1, stronger effect = lower value 0.995 | locus YKL190W, strain CNB1, stronger effect = lower value 0.981 | locus YKR026C, strain gcn3, stronger effect = lower value 0.977 | locus YKR091W, strain srl3, stronger effect = lower value 0.986 | locus YLL001W, strain dnm1, stronger effect = lower value 0.991 | locus YLL026W, stronger effect = lower value 1 | locus YLL041C, strain sdh2, stronger effect = lower value 0.989 | locus YLR027C, strain aat2, stronger effect = lower value 0.974 | locus YLR039C, strain RIC1, stronger effect = lower value 0.855 | locus YLR058C, strain SHM2, stronger effect = lower value 0.97 | locus YLR102C, strain apc9, stronger effect = lower value 0.977 | locus YLR113W, strain HOG1, stronger effect = lower value 1.07 | locus YLR221C, strain rsa3, stronger effect = lower value 0.975 | locus YLR258W, strain gsy2, stronger effect = lower value 1 | locus YLR262C, strain YPT6 (second series), stronger effect = lower value 0.967 | locus YLR262C, strain YPT6, stronger effect = lower value 0.842 | locus YLR268W, strain sec22, stronger effect = lower value 0.949 | locus YLR320W, strain mms22, stronger effect = lower value 0.967 | locus YLR330W, strain CHS5, stronger effect = lower value 0.957 | locus YLR342W, strain FKS1 (second series), stronger effect = lower value 0.897 | locus YLR342W, strain FKS1, stronger effect = lower value 0.981 | locus YLR357W, strain rsc2, stronger effect = lower value 0.972 | locus YLR370C, strain arc18, stronger effect = lower value 0.995 | locus YLR371W, strain rom2, stronger effect = lower value 0.982 | locus YLR384C, strain iki3, stronger effect = lower value 1 | locus YLR418C, strain cdc73, stronger effect = lower value 0.91 | locus YML016C, strain PPZ1, stronger effect = lower value 0.984 | locus YML032C, strain rad52, stronger effect = lower value 0.977 | locus YML120C, strain ndi1, stronger effect = lower value 0.98 | locus YML124C, strain tub3, stronger effect = lower value 0.981 | locus YMR058W, strain fet3, stronger effect = lower value 0.983 | locus YMR078C, strain ctf18, stronger effect = lower value 0.956 | locus YMR125W, strain sto1, stronger effect = lower value 0.986 | locus YMR129W, stronger effect = lower value 0.984 | locus YMR205C, strain PFK2, stronger effect = lower value 0.975 | locus YMR223W, strain ubp8, stronger effect = lower value 0.95 | locus YMR231W, strain pep5, stronger effect = lower value 0.993 | locus YMR263W, strain SAP30, stronger effect = lower value 0.938 | locus YNL067W, strain RPL9B, stronger effect = lower value 0.923 | locus YNL071W, strain lat1, stronger effect = lower value 0.99 | locus YNL128W, strain TEP1, stronger effect = lower value 0.925 | locus YNL153C, strain GIM3, stronger effect = lower value 0.968 | locus YNL183C, strain NPR1, stronger effect = lower value 0.975 | locus YNL209W, strain ssb2, stronger effect = lower value 0.983 | locus YNL233W, strain BNI4, stronger effect = lower value 0.923 | locus YNL248C, strain rpa49, stronger effect = lower value 0.981 | locus YNL250W, strain rad50, stronger effect = lower value 0.956 | locus YNL271C, strain bni1, stronger effect = lower value 0.966 | locus YNL298W, strain CLA4, stronger effect = lower value 0.976 | locus YNL307C, strain MCK1, stronger effect = lower value 0.962 | locus YNL322C, strain KRE1 (second series), stronger effect = lower value 0.981 | locus YNL322C, strain KRE1, stronger effect = lower value 0.974 | locus YNR049C, strain mso1, stronger effect = lower value 0.987 | locus YNR052C, strain pop2, stronger effect = lower value 0.971 | locus YOL012C, strain htz1 0.927 | locus YOL147C, strain pex11, stronger effect = lower value 0.976 | locus YOR001W, strain rrp6, stronger effect = lower value 0.981 | locus YOR061W, strain CKA2, stronger effect = lower value 0.98 | locus YOR069W, strain VPS5, stronger effect = lower value 0.986 | locus YOR070C, strain gyp1, stronger effect = lower value 0.988 | locus YOR080W, strain dia2, stronger effect = lower value 0.987 | locus YOR083W, strain WHI5, stronger effect = lower value 0.995 | locus YOR106W, strain vam3, stronger effect = lower value 0.983 | locus YOR136W, strain idh2, stronger effect = lower value 0.968 | locus YOR144C, strain elg1, stronger effect = lower value 0.977 | locus YOR184W, strain ser1, stronger effect = lower value 0.941 | locus YOR231W, strain MKK1, stronger effect = lower value 1.04 | locus YOR265W, strain rbl2, stronger effect = lower value 0.996 | locus YOR270C, strain vph1, stronger effect = lower value 0.961 | locus YOR290C, strain snf2, stronger effect = lower value 0.997 | locus YOR316C, strain cot1, stronger effect = lower value 0.974 | locus YPL051W, strain arl3, stronger effect = lower value 1.01 | locus YPL055C, strain LGE1, stronger effect = lower value 0.948 | locus YPL078C, strain atp4, stronger effect = lower value 1 | locus YPL106C, strain sse1, stronger effect = lower value 0.978 | locus YPL240C, strain hsp82, stronger effect = lower value 0.985 | locus YPL241C, strain CIN2, stronger effect = lower value 0.986 | locus YPL256C, strain CLN2, stronger effect = lower value 1.07 | locus YPR119W, strain clb2, stronger effect = lower value 0.963 | locus YPR141C, strain kar3, stronger effect = lower value 0.958 | locus YPR163C, strain tif3, stronger effect = lower value 0.989 | locus YPR167C, strain met16, stronger effect = lower value 0.963 | strain wtn01, stronger effect = lower value 0.964
active: locus YKR001C, strain vps1, stronger effect = lower value 0.894 | locus YMR307W, strain GAS1, stronger effect = lower value 0.443
